TAR Tat displ – HIV-1 TAR-Tat binding disruption. z-score (concentration not given with the values). HIV-1 TAR RNA, Tat peptide displacement FRET; active compounds read high. AID 1259389. hit rate 0.6% among 100,000; active means z-score of 3 or more in at least 2 runs
CDC25B-CDK2 inh – human CDC25B-CDK2/CyclinA binding inhibition. AID 1259370. hit rate 0.72% among 94,000. z-score (no concentration beside the values). HTRF CDC25B-CDK2/CyclinA binding, anti-His/anti-Flag; active compounds read high. P30305+P24941; in the data active means z-score above about 3.2
* hit, by the source's call; . = not tested or not shown. Most compounds without a hit are left out; they make up all but 0.93% or so of the library.

SMILES	TAR Tat displ	CDC25B-CDK2 inh
COc1cc2c(cc1OC)C1=C(C#N)CN(c3ccc(C)c(C)c3)CN1CC2	0.35	15*
Cc1cc(-c2ccc(S(=O)(=O)NCc3ccc(N(C)C)cc3)s2)n[nH]1	-7.4	.
C#CCn1c2ccccc2c2nc3ccccc3nc21	0.07	.
CC(C)(C)c1ccc(N/C=C(\C#N)C(=O)c2ccsc2)cc1	.	13*
Cc1cc(C(=O)C(=O)Nc2nncs2)c(C)n1-c1ccccc1	6.9	-2.4
O=C1c2cccc3c(N4CCOCC4)ccc(c23)C(=O)N1c1cccc(O)c1	-7.6	-0.44
CCCn1c(SCc2nc(-c3ccc(OC)cc3)no2)nnc1-c1ccncc1	-0.63	-2.1
CC1=C(C#N)c2nc(N)c(C#N)c(C)c2/C1=C/c1ccc(-c2ccc(C(=O)O)c(Cl)c2)o1	.	5.1*
COc1ccc(NS(=O)(=O)c2ccc(CN3C(=O)c4cccnc4C3=O)s2)c(OC)c1	0.08	.
CN(C)c1cccc2c1c(NC(=O)c1cc(Cl)sc1Cl)nn2C	.	13*
COc1cc(C2CC(=O)N3CN(c4ccc(C)cc4)CSC3=C2C#N)cc(Br)c1O (stereo unspecified)	-0.6	1.7
CCCc1nnc(NC(=O)c2nn(-c3cccc(Cl)c3)ccc2=O)s1	0.51	-1.2
c1cc(CNc2ncnc3sc4c(c23)CCCC4)ccn1	0.8	-0.55
FC(F)(F)C(=C(N=C(Cl)SOCc1ccccc1)C(F)(F)C(F)(F)F)C(F)(F)F	.	3.1
Cc1ccc(Nc2cc(N3CCN(C(=O)Nc4ccc5c(c4)OCCO5)CC3)nc(C)n2)cc1	0.23	-1.6
COc1ccc(C(=O)c2c(N)c(-c3nc(-c4ccccc4)cs3)c3ccccn23)cc1	3.6	-0.57
Nc1cccnc1Nc1ccccc1	-4.8	3.3
Cc1nn2c(=O)cc(CSc3ccccc3NC(=O)c3ccco3)nc2s1	-0.08	.
CCCn1cnc2cc(NCc3ccc(C)cc3)ccc21	0.51	13*
Cc1ccc2[nH]c3c(=O)n(CC(C)c4ccccc4)cnc3c2c1 (stereo unspecified)	0.16	0.68
Cc1ccc2c(c1)-c1cc(C)nn1C(c1cccc(O)c1O)N2 (stereo unspecified)	19*	1.8
COc1ccccc1C1CC(=O)N2CN(C3CCCCC3)CSC2=C1C#N (stereo unspecified)	-0.27	2.5
C=Cc1c(C)/c2[n-]/c1=C\c1[n-]c(c(CC)c1C)/C=c1\[n-]c3c(c1C)C(=O)C(C(=O)[O-])C=3c1[n-]c(c(C)c1CCC(=O)[O-])\C=2.[Cu].[Na+].[Na+] (stereo unspecified)	23*	.
Cc1nc(-c2csc(S(=O)(=O)N(CCc3ccccc3)Cc3ccccc3)c2)no1	0.11	.
CSc1ccc(C2C(C#N)=C(N)OC3=C2CCc2ccccc23)cc1 (stereo unspecified)	.	7.5*
SMILES	TAR Tat displ	CDC25B-CDK2 inh
COc1ccc(C2CC(=O)N3CN(c4ccc(N(C)C)cc4)CSC3=C2C#N)cc1 (stereo unspecified)	-0.01	5.5*
O=C(Nc1cccc(C(=O)Nc2ccc(S(=O)(=O)O)c3cc(S(=O)(=O)O)cc(S(=O)(=O)O)c23)c1)Nc1cccc(C(=O)Nc2ccc(S(=O)(=O)O)c3cc(S(=O)(=O)O)cc(S(=O)(=O)O)c23)c1	.	4.6*
Cc1cccn2c(=O)c3cc(C(=O)Nc4ccc(S(N)(=O)=O)cc4)n(C)c3nc12	43*	.
O=C(Nc1ccc(-c2nc3ccccc3o2)cc1)c1nc(-n2cnnc2)ccc1Br	7.2*	.
Cn1c(C(=O)Nc2ccc(Oc3ccccc3)cc2)cc2c(=O)n3ccccc3nc21	1.2	.
Cc1ccc(-c2nnc3n2N=C(c2ccccc2O)CS3)cc1	0.5	-0.19
CCCNC(=O)Cn1cc2c(n1)CCC(C)C2 (stereo unspecified)	.	-2.8
COc1ccc(N2CSC3=C(C#N)C(c4c(F)cccc4Cl)CC(=O)N3C2)c(OC)c1 (stereo unspecified)	1.9	0.86
CCOC(=O)c1sc(=S)n(-c2ccc(OC)c(Cl)c2)c1N	1.9	.
CC(=O)Nc1sc2c(c1C#N)CCCC2	0.23	0.23
CC1CCc2c(sc3nc(CCC(=O)N4CCCCC4)[nH]c(=O)c23)C1 (stereo unspecified)	-0.36	.
Nc1nc2c(s1)c(=O)[nH]c(=O)n2-c1ccccc1	1.2	0.38
Cc1ccc(C2NC(=O)c3n[nH]c(-c4ccco4)c32)cc1 (stereo unspecified)	-3.5	-0.08
O=C1c2ccccc2-c2onc3c(N4CCN(C(=O)c5ccco5)CC4)cc(NCCO)c1c23	7.4*	0.78
O=C(O)Cn1ncc2c1-c1ccoc1CC2	0.9	11*
CSc1sc(C(=O)NNC(=O)Nc2ccc(Cl)cc2)c2c1C1(CCC2)SCCS1	.	-1.5
C#CC1CCCCC1N=Cc1cc(Cl)cc(Cl)c1O (stereo unspecified)	.	-1.2
C(=C\c1nn2cnnc2s1)/c1ccco1	21*	-0.67
O=c1cnnc2sc(SCc3ccc(Cl)cc3)nn12	1.8	1.3
Cc1ccc(-n2nc(C)c3c(C)cc(=O)n(Cc4ccc5nonc5c4)c32)cc1	-1.1	.
CC(=O)Nc1c2n(c3ccccc13)CC(C)(C(=O)NC1CCCC1)N(C(C)c1ccccc1)C2=O (stereo unspecified)	2.1	.
O=C(NC1CCCCC1)c1c(O)nc2ccccn2c1=O	-1.1	-2.3
C/C(=N\OCC(=O)N=Nc1c(O)n(CN2CCCC2)c2ccccc12)c1ccc(C)cc1	.	-4
CCSc1nc2c(c(=O)[nH]1)C(c1ccc(O)c(O)c1)CC(=O)N2 (stereo unspecified)	22*	14*
COc1ccc(NC(=O)C(C)Sc2nnc(Cc3c(C)nc4ccccn4c3=O)n2C)cc1 (stereo unspecified)	-0.14	16*
SMILES	TAR Tat displ	CDC25B-CDK2 inh
CCOC(=O)CC(=O)CSc1nc(C)c2ccc(C)cc2n1	-7.6	-1.8
CCOC(=O)c1nn(-c2ccc(C)cc2)c(=O)c2c(N)scc12	-5.5	18*
O=C(Cn1c(=O)oc2ccccc21)Nc1nnc(SCc2ccccc2Cl)s1	0.2	0.15
CC1CCc2c(sc3nc(CCC(=O)NCCN4CCOCC4)[nH]c(=O)c23)C1 (stereo unspecified)	-1.4	.
COc1ccc(-c2c3c(=O)n(C)c(=O)n(C)c3c3n2-c2ccccc2NC3c2cc(O)ccc2O)cc1 (stereo unspecified)	21*	-1.8
Cc1cc(C(=O)C(=O)Nc2nnc(-c3ccco3)s2)c(C)n1-c1ccccc1Cl	33*	-1.1
O=C1CC(c2ccco2)Cc2[nH]c(=O)c(-c3nc(-c4ccc(Br)cc4)cs3)cc21 (stereo unspecified)	3.7*	8.2*
COc1ccccc1NC(=O)CSc1nc(-c2ccco2)nc2cc(=O)[nH]n12	-0.97	.
CCCn1cc(S(=O)(=O)c2ccc(Cl)cc2)c(=O)c2cc(F)c(N(CC)CC)cc21	0.01	.
Cc1cccc2nc(-c3cccs3)c(Nc3ccccc3)n12	-0.54	-2.2
COC(=O)c1[nH]c2sc3c(c2c1N)CCCC3	7*	14*
COc1ccc(N2CSC3=C(C#N)C(c4cccc(Br)c4)CC(=O)N3C2)c(OC)c1 (stereo unspecified)	0.31	1.8
c1ccc2c(OCCCOc3cccc4cccnc34)cccc2c1	.	6.2*
Oc1ccc(/C=C/c2ccc(/C=C/c3ccc(O)cc3)c(Br)c2)cc1	.	-0.23
COc1ccc(Cc2nnc3sc(/C=C/c4ccco4)nn23)cc1	8.3*	2.1
O=C1CN(Cc2ccccc2F)S(=O)(=O)c2ccccc2N1Cc1ccccc1	9.4*	.
CCOC(=O)C1=C(C)Nc2nc(SCC(C)C)nn2C1c1ccc(OC)cc1 (stereo unspecified)	-0.85	-1.4
Nc1ccc(O)c(C(=O)O)c1	21*	.

Source: PubChem BioAssay (Center for Chemical Genomics, University of Michigan)
